Source: PubChem
A selection: hits, their analogues and other compounds. The true share with any hit is near 0.33%.
Pin1 inhibitor: blocks the human prolyl isomerase Pin1; Pin1 FP peptide displacement, HiFluor488, 10 min; Potency, µM (series often up to 115 µM), usual class: inhibitors; hit rate 0.009% among 390,000; active = well fitted inhibition curve with a large enough effect in the polarisation, with a control signal flat, not every such curve was filed as active; inconclusive = small, poorly fitted or top-dose-only effect, or effect the other way, or a change in a side signal; inactive = no such curve, though single readings can be large or run the other way; the % refers to the polarisation
IDH1 R132H inh: inhibitors of human mutant IDH1 R132H. O75874. IDH1-R132H enzyme, NADPH consumption, diaphorase/resazurin fluorescence. Potency, µM (top dose mostly 76.6 µM), hits mostly inhibitors. hit rate 0.093% among 390,000; also: nearly all actives have a fitted effect of over 65% in size
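IDH1-R132H (0.5 ug/mL) preincubated 30 min with compound, then NADPH (0.016 mM) and alpha-KG (2 mM) added; 80 min at RT, pH 7.5. Remaining NADPH coupled via diaphorase/resazurin to fluorescence (540/590 nm); concentration-response curves normalized to no-enzyme control.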
GLS inhibitor: glutaminase GLS (human) inhibition. GLS enzymatic activity, qHTS titration. Potency, µM (series often up to 45.5 µM), actives largely listed as inhibitors. AID 624170. hit rate 0.21% among 410,000
Target sequence (O94925 whole entry, looked up): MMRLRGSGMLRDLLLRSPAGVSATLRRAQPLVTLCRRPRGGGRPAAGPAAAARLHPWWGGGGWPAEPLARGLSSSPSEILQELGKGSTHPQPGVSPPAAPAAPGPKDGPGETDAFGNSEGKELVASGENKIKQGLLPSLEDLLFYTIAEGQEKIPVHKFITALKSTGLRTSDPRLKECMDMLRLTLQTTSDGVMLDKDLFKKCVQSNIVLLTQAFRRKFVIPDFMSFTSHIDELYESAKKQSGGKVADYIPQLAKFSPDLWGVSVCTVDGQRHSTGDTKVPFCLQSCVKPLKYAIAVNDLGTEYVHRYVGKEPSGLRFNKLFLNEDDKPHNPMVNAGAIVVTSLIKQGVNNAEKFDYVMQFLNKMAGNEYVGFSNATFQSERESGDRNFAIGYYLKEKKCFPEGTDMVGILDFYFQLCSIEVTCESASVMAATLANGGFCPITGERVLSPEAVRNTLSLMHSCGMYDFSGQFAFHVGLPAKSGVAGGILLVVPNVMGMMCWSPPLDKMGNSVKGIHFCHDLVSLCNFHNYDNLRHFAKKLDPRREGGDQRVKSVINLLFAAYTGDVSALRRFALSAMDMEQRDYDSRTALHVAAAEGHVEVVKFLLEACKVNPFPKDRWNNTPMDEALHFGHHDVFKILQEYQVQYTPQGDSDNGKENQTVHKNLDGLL
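Coupled fluorescence readout: glutamate oxidase/HRP/Amplex Red detect glutamate formed by hKGA from L-glutamine (1 mM solution added). Buffer 45 mM KH2PO4 pH 8.2, 0.02% Tween-20; reads at t0 and 30 min RT.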
Tb PGK inh: T. brucei PGK inhibition; PGK/GAPDH coupled, Kinase-Glo luminescence, 60 min; Potency, µM (highest dose often 57.5 µM), most hits filed as inhibitors; hit rate 0.043% among 380,000; AID 602233; also: nearly all actives have a fitted effect of over 60% in size
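Luminescent ATP detection (Kinase-Glo Plus) follows a 60-minute room-temperature incubation, with wells lacking PGK as controls. Buffer: 100 mM TEA (pH 7.6), 5 mM MgCl2, 0.01% Tween-20. Coupling enzyme GAPDH (100 nM final) supplies unstable 1,3-BPG in-well.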
Numbers stand for hits; n = inactive; u = inconclusive; x = no result shown; ! = not active in a repeat. Unless noted, calls follow the shape of the dose curve; as a rule, active = well fitted curve in the direction sought with a large enough effect; inconclusive = small, poorly fitted or top-dose-only effect, or another doubt; inactive = no such curve, though single readings can be large; an effect the other way counts as inactive or inconclusive.

SMILES	Pin1 inhibitor	IDH1 R132H inh	GLS inhibitor	Tb PGK inh
O=C(C1=C(O)C(=O)N(c2nc3ccc(Cl)cc3s2)C1c1ccco1)c1ccco1 (stereo not given)	u	n	18µM	n
CCN1CCN(Cc2ccc(NC(=O)c3ccc(C)c(NC(=O)c4nccn4C)c3)cc2C(F)(F)F)CC1	n	n	n	n
Cc1c(O)ccc(NC(=O)/C=C/c2ccccc2)c1C	n	n	18µM	n
COc1cc([C@@H]2c3cc4c(cc3[C@@H](O[C@@H]3O[C@H]5CO[C@H](C)O[C@H]5[C@H](O)[C@@H]3O)[C@H]3COC(=O)[C@H]23)OCO4)cc(OC)c1OP(=O)(O)O	x	x	n	x
O=C(O)C1Nc2c(O)cccc2C2C=CCC12 (stereo not given)	x	n	13µM	u
O=C(CNC(=O)c1cccc2ccccc12)OC(C(=O)Nc1cc(C(F)(F)F)ccc1Cl)c1ccccc1 (stereo not given)	n	x	x	x
Nc1c(C(=O)O)cnc2c(-c3ccc(Cl)cc3)cnn12	n	n	n	32µM
COc1cc(C2Oc3cc(C4Oc5cc(O)cc(O)c5C(=O)C4O)ccc3OC2CO)ccc1O (stereo not given)	n	n	n	n
O=C(CCO)c1ccc(O)cc1	u	n	7.9µM	u
Cc1ccc(OCCCN2C(=O)C(=O)c3cccc(C)c32)cc1	n	n	n	n
c1ccc(SSc2ccccn2)nc1	n	n	10µM	n
COc1ccc(C2=CC3=C(Br)C(=O)C(C)(OC(=O)C4CCCC4)C(=O)C3=CO2)cc1 (stereo not given)	u	n	n	18µM
CN(C)c1cccc(-c2nnc(N3CCC(C(N)=O)CC3)s2)c1	n	x	x	x
Cc1cc(C)c2nc(N3C(=O)C(O)=C(C(=O)c4ccco4)C3c3ccc(O)cc3)sc2c1 (stereo not given)	u	46µM	n	n
CCN(CC(=O)Nc1c(F)cccc1F)C(=O)c1ccc2ccccc2n1	n	n	n	n
O=S(=O)(O)c1ccc(O)c2cc(Nc3ccccc3)ccc12	8.5µM	n	2.2µM	5µM
O=[N+]([O-])c1ccc([S+](=O)([O-])N2CCN([S+](=O)([O-])c3ccc4c(c3)OCCO4)CC2)c([N+](=O)[O-])c1	n	x	x	x
C/C(=N/Nc1ccccc1C(=O)O)c1cccs1	n	n	13µM	n
COc1ccccc1C(=O)Nc1nc2ccccc2[nH]1	n	n	n	7.9µM
COc1cccc(CNc2ccc3[nH]c(=O)[nH]c3c2)c1OCc1ccccc1Cl	n	n	n	n
CC[C@H](C)[C@H](NC(=O)[C@H](CO)NC(=O)[C@H](CC(N)=O)NC(=O)[C@H](CC(C)C)NC(=O)[C@H](Cc1ccc(O)cc1)NC(=O)[C@H](CCCCN)NC(=O)[C@H](CCCCN)NC(=O)[C@@H](NC(=O)[C@H](C)NC(=O)[C@H](CCSC)NC(=O)[C@H](CCC(N)=O)NC(=O)[C@H](CCCCN)NC(=O)[C@H](CCCNC(=N)N)NC(=O)[C@H](CC(C)C)NC(=O)[C@H](CCCNC(=N)N)NC(=O)[C@@H](NC(=O)[C@H](Cc1ccc(O)cc1)NC(=O)[C@H](CC(N)=O)NC(=O)[C@H](CC(=O)O)NC(=O)[C@@H](NC(=O)[C@H](Cc1ccccc1)NC(=O)[C@@H](NC(=O)[C@H](C)NC(=O)[C@H](CC(=O)O)NC(=O)[C@H](CO)NC(=O)[C@@H](N)Cc1c[nH]cn1)C(C)C)[C@@H](C)O)[C@@H](C)O)C(C)C)C(=O)N[C@@H](CC(C)C)C(=O)N[C@@H](CC(N)=O)C(=O)O	x	x	n	x
O=[N+]([O-])c1ccccc1N/N=C/c1cccc(O)c1O	n	n	n	n
COc1cc(-c2ccc3ncnc(NCCc4cnc[nH]4)c3c2)cc(OC)c1OC	n	x	x	x
O=C(O)CN1C(=O)/C(=C/c2ccc(N3CCCCC3)o2)SC1=S	u	10µM	11µM	n
CC(CCc1ccccc1)NC(=O)CN1CCN(c2ccc(O)cc2)CC1 (stereo not given)	n	n	10µM	n
SMILES	Pin1 inhibitor	IDH1 R132H inh	GLS inhibitor	Tb PGK inh
CCN1C(=O)CC(NC2CCN(C(=O)c3ccc(F)cc3)CC2)C1=O (stereo not given)	n	n	n	n
CC(=O)C1=C(c2ccccc2)NC(=S)NC1c1ccc(O)c(O)c1 (stereo not given)	u	n	8.9µM	n
Cc1cc(C)c(S(=O)(=O)c2ccccc2)c(Cl)n1	n	n	n	n
O=C(C(Cc1ccccc1)n1cccc1)N1CCN(c2ccccc2)CC1 (stereo not given)	n	n	n	n
Cc1ccc(NS(=O)(=O)c2ccc3c(c2)CCC(C)(C)O3)cc1C	n	x	x	x
N#CCNC(=O)c1nn2c(C(F)(F)F)cc(-c3ccccc3)nc2c1Br	n	n	n	n
COc1ccc(Br)cc1/C=N/N1C(=O)CSC1=S	n	n	20µM	n
Cc1ccc2nc(N3C(=O)C(O)=C(C(=O)c4ccc(C)o4)C3c3ccco3)sc2c1 (stereo not given)	n	n	u	n
O=C1CC(NC2CCN(C(=O)c3cccc(F)c3)CC2)C(=O)N1 (stereo not given)	n	n	11µM	n
O=c1oc(-c2ccc(O)c(O)c2)cc2cc(O)cc(O)c12	u	n	17.8µM	n
Cc1ccc(S(=O)(=O)c2c(C)cc(C)nc2Cl)cc1	n	n	11.2µM	n
COc1cc(/C=C(\C#N)C(=O)Nc2cccc(C(=O)O)c2)ccc1OCc1ccc(F)cc1	n	n	n	n
O=c1c2[nH]c3cc(Br)sc3c2cnn1Cc1ccccc1F	n	x	x	x
C[C@H]1NCc2cc(-c3ccc4c(=O)c(C(=O)O)cn(C5CC5)c4c3OC(F)F)ccc21	x	x	13µM	x
CN1CCc2c(sc3c2C(=O)NC(c2ccc(C(C)(C)C)cc2)N3)C1 (stereo not given)	u	n	15.8µM	n
COc1ccc(C2Nc3ccccc3C(=O)N2Cc2ccccc2C(F)(F)F)cc1COc1ccc(NC(C)=O)cc1 (stereo not given)	n	x	x	x
CC(=O)[C@@]1(O)CC[C@H]2[C@@H]3C[C@H](C)C4=CC(=O)CC[C@]4(C)[C@H]3CC[C@@]21C	n	n	n	n
CCOC(=O)c1ccc(N2C(=O)c3n[nH]c(C)c3C2c2ccc(C(C)C)cc2)cc1 (stereo not given)	n	n	n	n
CSC1CCCCC1(O)CSc1nc2ccccc2o1 (stereo not given)	n	n	13µM	n
Cc1ccc(S(=O)(=O)c2c(C)cc(C)nc2Cl)c(C)c1	n	n	12.6µM	n
Cc1ccc(O)c(Nc2c3ccccc3nc3ccccc23)c1	n	n	8.9µM	n
COc1ccc2[nH]c(=O)cc(C(=O)O)c2c1	n	n	14µM	n
O=C(O)C(O)c1ccccc1 (stereo not given)	n	n	n	n
COC(=O)c1ccc2c(=O)n(CCCCCC(=O)NCCc3ccccc3)c(=O)[nH]c2c1	n	n	11µM	n
Cc1ccc(Nc2c(-c3ccccc3O)nc3cnccn23)cc1	n	n	7.9µM	n
SMILES	Pin1 inhibitor	IDH1 R132H inh	GLS inhibitor	Tb PGK inh
O=C(Cn1cnc2sc(-c3ccccc3)cc2c1=O)NCc1ccco1	n	n	u	13µM
CC(C)c1ccc(C2NC(=O)c3c(sc4c3CCN(C)C4)N2)cc1 (stereo not given)	u	n	15.8µM	n
O=C1CCc2cc(S(=O)(=O)NCc3ccccc3)ccc2N1	n	x	x	x
Cc1cc(NS(=O)(=O)c2ccc(NC(=O)/C=C/c3ccccc3)cc2)nc(C)n1	n	n	n	n
COCCN1C(=O)CC(NNC(=O)c2ccc(S(=O)(=O)N3CCCC3)cc2)C1=O (stereo not given)	n	n	10µM	n
O=C(N/N=C/c1cn(Cc2cccc(F)c2)c2ccccc12)c1cc(O)cc(O)c1	x	n	2.51µM	4.47µM
COc1ccc(C)cc1NC(=O)C(OC(=O)CNC(=O)c1ccccc1)c1ccccc1 (stereo not given)	n	x	x	x
CC(=O)C[C@H]1[C@H](O[C@H]2[C@H](OC(C)C(=O)N[C@@H](C)C(=O)N[C@H](CCC(=O)N[C@@H](CCCCN)C(=O)N[C@H](C)C(=O)O)C(N)=O)[C@@H](NC(=O)O)C(O)O[C@@H]2CO)O[C@H](CO)[C@@H](O)[C@@H]1O (stereo not given in full)	x	x	n	x
Cc1cc2c(s1)c1cnn(Cc3cc(C(F)(F)F)ccc3F)c(=O)c1n2C	n	x	x	x
Cc1cc2ccccn2c1C(=O)c1ccc(N/N=C/c2ccc(C(=O)O)cc2)c([N+](=O)[O-])c1	n	n	10µM	u
